# Source: PubChem BioAssay (Tox21)
# Values without a mark were called inactive. Results filed as inconclusive are left out. A call without a number means that no potency is given here. The source made the active and inactive calls. Unless noted, the call rests on the fitted dose curve; in most records, active means well fitted curve in the direction sought with a large enough effect in the repeat runs; inconclusive means weak or mixed curves; inactive means no such curve, though single readings can be large; an effect the other way counts as inactive or inconclusive.
# Legend:
# [1] = qHTS RealTime-Glo MT Cell Viability Assay in HEK293 cells - 24 hour (AID 1224886); further: nearly all actives have a fitted effect of over 50% in size; further: potency means the concentration at half of the fitted maximal effect; on activity change, negative = cytotoxicity: top concentration of the series differs between compounds
# Summary of the method: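 Nonlytic real-time viability readout: viable cells convert prosubstrate to NanoLuc substrate, giving luminescence proportional to live cell number. HEK293, 600 cells/well, compound added after 5 h, continuous culture at 37 C.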
# [2] = qHTS RealTime-Glo MT Cell Viability Assay in HEK293 cells - 8 hour (AID 1224887); further: nearly all actives have a fitted effect of over 50% in size; further: potency means the concentration at half of the fitted maximal effect; on activity change, negative = cytotoxicity: top concentration of the series differs between compounds
# Summary of the method: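 Kinetic, non-lysing viability readout. Seed HEK293 (600/well) with reagent, incubate 5 h at 37 C/5% CO2, pin 23 nL compound in DMSO, incubate at 37 C, read luminescence at 0, 8, 16, 24, 32, 40 h.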
# [3] = A CellTox Green Cytotoxicity Assay to monitor cytotoxicity in HEK293 cells - 16 hour (AID 1224888); further: nearly all actives have a fitted effect of over 35% in size
# Summary of the method: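 Real-time, in one plate: 600 HEK293 cells/well with dead-cell DNA dye, pinned compound after 5 h, 37 C incubation over 40 h; viable cells give no appreciable fluorescence.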
# [4] = qHTS RealTime-Glo MT Cell Viability Assay in HepG2 cells - 0 hour (AID 1224889); further: nearly all actives have a fitted effect of over 50% in size
# Summary of the method: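 Luminescence read-out: viable HepG2 cells reduce a prosubstrate to a NanoLuc substrate, giving a signal proportional to live cell number. Reads taken at 0, 8, 16, 24, 32 and 40 h of compound exposure at 37 C.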
# [5] = A CellTox Green Cytotoxicity Assay to monitor cytotoxicity in HepG2 cells - 8 hour (AID 1224890); further: nearly all actives have a fitted effect of over 45% in size
# Summary of the method: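 Cytotoxicity was tracked as dead-cell DNA fluorescence in HepG2 cells treated with test compounds at 37 C; each time-point value comes from one kinetic series spanning 0, 8, 16, 24, 32 and 40 h.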
# [6] = qHTS assay to identify small molecule antagonists of the estrogen receptor alpha (ER-alpha) signaling pathway using the BG1 cell line in the presence of 0.1 nM 17-beta-estradiol - cell viability counter screen (AID 1259241); further: nearly all actives have a fitted effect of over 40% in size
# Summary of the method: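 VM7Luc4E2, 4,000 cells/well, phenol red-free medium + 10% charcoal-stripped FBS; 24 hr plating; cpd + 0.1 nM E2 final, 22 hr 37C/5% CO2; CellTiter-Fluor 30 min, fluorescence.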
# [7] = qHTS assay to identify small molecule antagonists of the androgen receptor (AR) signaling pathway using the MDA cell line in the presence of 0.5 nM R1881 - cell viability counter screen (AID 1259242); further: nearly all actives have a fitted effect of over 45% in size
# Summary of the method: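 Cells seeded at 3,000/well and allowed 5 hr at 37C, 0% CO2 before compound transfer and R1881 (0.5 nM final) addition; 16 hr later, live-cell protease fluorescence indicated cytotoxicity.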
# [8] = target: Estrogen receptor (Homo sapiens) (UniProt P03372); test: qHTS assay to identify small molecule antagonists of the estrogen receptor alpha (ER-alpha) signaling pathway using the BG1 cell line in the presence of 0.1 nM 17-beta-estradiol (AID 1259244); further: nearly all actives have a fitted effect of over 50% in size
# Chain of Estrogen receptor (Homo sapiens) (P03372 whole entry, looked up): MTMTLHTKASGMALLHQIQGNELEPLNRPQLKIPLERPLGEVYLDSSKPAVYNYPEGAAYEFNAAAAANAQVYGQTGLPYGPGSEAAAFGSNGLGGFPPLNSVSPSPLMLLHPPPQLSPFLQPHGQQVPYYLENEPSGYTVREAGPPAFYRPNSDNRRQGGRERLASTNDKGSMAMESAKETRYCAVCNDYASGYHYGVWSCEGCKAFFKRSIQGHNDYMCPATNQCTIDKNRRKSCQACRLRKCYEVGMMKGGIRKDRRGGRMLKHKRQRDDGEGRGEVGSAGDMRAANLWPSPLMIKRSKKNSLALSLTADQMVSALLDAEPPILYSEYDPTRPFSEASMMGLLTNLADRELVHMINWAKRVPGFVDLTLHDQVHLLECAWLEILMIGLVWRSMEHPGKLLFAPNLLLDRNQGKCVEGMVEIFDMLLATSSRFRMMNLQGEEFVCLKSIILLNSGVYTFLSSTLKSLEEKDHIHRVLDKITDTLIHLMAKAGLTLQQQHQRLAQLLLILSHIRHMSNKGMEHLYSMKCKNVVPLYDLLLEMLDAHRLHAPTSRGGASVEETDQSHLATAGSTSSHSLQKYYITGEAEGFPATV
# Summary of the method: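 Luciferase signal from VM7Luc4E2 ERE-reporter cells, co-dosed with test compound and 0.1 nM final 17beta-estradiol for 22 h, read with ONE-Glo.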
# [9] = qHTS assay to identify small molecule HDAC inhibitors (AID 1259364);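 further: wild-type HCT-116 cells with endogenous class I/II HDAC activity; top concentration of the series differs between compounds; nearly all actives have a fitted effect of over 45% in size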
# Summary of the method: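 HCT-116 wt cells, 1,500/well, overnight attach. Compounds (DMSO) 2 h, 37 °C. HDAC-Glo I/II, 30 min RT. Luminescence.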
# [10] = qHTS assay to identify small molecule HDAC inhibitors - cell viability counter screen (AID 1259365)
# Summary of the method: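 Luminescence from CellTiter-Glo, developed 30min at room temperature, reports viability of wild-type HCT-116 cells treated 2hr with compounds at 37 C and 5% CO2 after overnight plating.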
# [11] = qHTS assay to identify small molecule agonists of the sonic hedgehog signaling (Shh) pathway - cell viability counter screen (AID 1259366); further: nearly all actives have a fitted effect of over 50% in size
# Summary of the method: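 Cytotoxicity counter screen run in the same wells as the Shh reporter assay. NIH/3T3 cells carrying a Gli1 response element–driven luciferase were treated with DMSO-dissolved compounds for 24hr, and live-cell protease activity was measured with CellTiter-Fluor.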
# [12] = qHTS assay to identify small molecule antagonists of the sonic hedgehog signaling (Shh) pathway - cell viability counter screen (AID 1259367); further: nearly all actives have a fitted effect of over 55% in size
# Summary of the method: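 Cytotoxicity was assessed in parallel with Shh reporter activity by measuring live-cell protease fluorescence (CellTiter-Fluor) in NIH/3T3 cells stably carrying Gli1-Luc, treated with compound under conditioned medium stimulation for 23 hr plus 1 hr reagent incubation.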
# [13] = qHTS assay to identify small molecule agonists of the sonic hedgehog signaling (Shh) pathway (AID 1259368; calls by dose curve;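 further: NIH/3T3-derived 3T3Gli1-Luc cells carrying a stable Gli1-driven firefly luciferase reporter; series mostly up to about 92 µM; nearly all actives have a fitted effect of over 15% in size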)
# Summary of the method: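 Following a 24 hr incubation with DMSO-dissolved compounds at 37 C, 5% CO2, Gli1-Luc NIH/3T3-derived cells received luciferase reagent for 30 min at room temperature prior to luminescence measurement.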
# [14] = qHTS assay to identify small molecule antagonists of the sonic hedgehog signaling (Shh) pathway (AID 1259369; calls by dose curve; further: nearly all actives have a fitted effect of over 45% in size)
# Summary of the method: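 Read-out is luminescence from a firefly luciferase gene controlled by the Gli1 response element, in 3T3Gli1-Luc cells pre-incubated 4hr then exposed to compounds and conditioned medium for 24hr.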
# [15] = target: Estrogen receptor beta (Homo sapiens) (UniProt Q92731); test: qHTS assay to identify small molecule agonists of the estrogen receptor beta (ER-beta) signaling pathway (AID 1259377; active means well fitted activation curve with a large enough effect in the signal ratio in the repeat runs, not every such curve was filed as active; the % refers to the signal ratio)
# Chain of Estrogen receptor beta (Homo sapiens) (Q92731 whole entry, looked up): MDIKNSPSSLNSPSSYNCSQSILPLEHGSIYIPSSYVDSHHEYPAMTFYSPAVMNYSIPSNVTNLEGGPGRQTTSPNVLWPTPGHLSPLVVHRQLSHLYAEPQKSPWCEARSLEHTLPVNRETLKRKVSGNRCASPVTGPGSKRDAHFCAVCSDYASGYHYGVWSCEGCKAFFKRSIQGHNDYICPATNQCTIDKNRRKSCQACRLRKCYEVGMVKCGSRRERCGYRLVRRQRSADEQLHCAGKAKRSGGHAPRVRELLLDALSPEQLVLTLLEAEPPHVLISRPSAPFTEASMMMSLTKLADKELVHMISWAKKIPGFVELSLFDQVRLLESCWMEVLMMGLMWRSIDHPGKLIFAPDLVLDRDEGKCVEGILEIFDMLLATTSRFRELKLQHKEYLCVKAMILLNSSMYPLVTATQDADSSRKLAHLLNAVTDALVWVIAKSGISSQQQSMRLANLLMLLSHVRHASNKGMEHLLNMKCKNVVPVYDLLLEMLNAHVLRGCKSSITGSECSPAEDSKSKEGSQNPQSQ
# Summary of the method: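 HEK293T ER-beta-UAS-bla; 2% charcoal-stripped FBS; cells pre-incubated 6 hr, compound 16 hr, 37C/5% CO2; LiveBLAzer B/G FRET substrate 2 h RT; fluorescence intensity read.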
# [16] = qHTS assay to identify small molecule agonists of the androgen receptor (AR) signaling pathway in the presence of an antagonist - cell viability counter screen (AID 1259379);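 further: MDA-kb2 human breast cancer cells carrying an MMTV luciferase reporter; series mostly up to about 92 µM; nearly all actives have a fitted effect of over 25% in size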
# Summary of the method: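 Each compound was tested at 15 concentrations on MDA-kb2 cells in the presence of 3.0uM nilutamide. Viability was measured by CellTiter-Fluor fluorescence after a 16 hr incubation at 37C in a CO2-free atmosphere.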
# [17] = qHTS assay to identify small molecule agonists of the estrogen receptor beta (ER-beta) signaling pathway - cell viability counter screen (AID 1259380); further: nearly all actives have a fitted effect of over 30% in size
# Summary of the method: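 Compounds dissolved in DMSO were pin-transferred onto ER-beta-UAS-bla HEK293T cells that had settled 6 hr, and exposure ran 16 hr at 37C. Following the reporter read, CellTiter-Glo luminescence after 30 min at room temperature indicated cytotoxicity.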
# [18] = target: Androgen receptor (Homo sapiens) (UniProt P10275); test: qHTS assay to identify small molecule antagonists of the androgen receptor (AR) signaling pathway using the MDA cell line in the presence of 0.5 nM R1881 (AID 1259243); further: nearly all actives have a fitted effect of over 50% in size
# Chain of Androgen receptor (Homo sapiens) (P10275 whole entry, looked up): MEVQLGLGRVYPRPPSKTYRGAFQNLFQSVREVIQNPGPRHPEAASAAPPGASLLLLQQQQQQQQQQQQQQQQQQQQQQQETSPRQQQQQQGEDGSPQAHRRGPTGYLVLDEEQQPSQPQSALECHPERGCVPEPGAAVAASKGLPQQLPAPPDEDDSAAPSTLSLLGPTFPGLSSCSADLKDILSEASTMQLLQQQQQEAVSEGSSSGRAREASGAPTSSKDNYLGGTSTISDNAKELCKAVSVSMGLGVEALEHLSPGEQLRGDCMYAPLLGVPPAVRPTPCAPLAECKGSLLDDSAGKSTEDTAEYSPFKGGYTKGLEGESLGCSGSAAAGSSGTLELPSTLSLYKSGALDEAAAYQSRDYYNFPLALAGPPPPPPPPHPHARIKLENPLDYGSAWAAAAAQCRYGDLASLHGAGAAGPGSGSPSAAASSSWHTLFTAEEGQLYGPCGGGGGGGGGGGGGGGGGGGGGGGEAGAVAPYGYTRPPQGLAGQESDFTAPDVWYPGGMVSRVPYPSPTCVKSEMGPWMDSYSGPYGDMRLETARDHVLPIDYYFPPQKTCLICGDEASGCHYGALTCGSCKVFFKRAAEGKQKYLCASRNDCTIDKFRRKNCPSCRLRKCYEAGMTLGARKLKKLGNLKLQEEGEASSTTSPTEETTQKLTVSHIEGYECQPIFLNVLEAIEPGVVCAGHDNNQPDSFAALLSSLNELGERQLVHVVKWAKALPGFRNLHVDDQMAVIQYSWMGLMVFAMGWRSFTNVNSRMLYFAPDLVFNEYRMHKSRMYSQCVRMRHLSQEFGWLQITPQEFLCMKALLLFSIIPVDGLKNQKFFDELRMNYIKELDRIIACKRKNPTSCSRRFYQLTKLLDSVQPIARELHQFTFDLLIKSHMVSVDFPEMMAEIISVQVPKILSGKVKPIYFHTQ
# Summary of the method: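 Luminescence from an AR/GR-responsive MMTV-luciferase construct in MDA-kb2 breast carcinoma cells, read 30 min after ONE-Glo, following 16 hr co-treatment with compounds and 0.5 nM R1881.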
# [19] = target: Estrogen receptor beta (Homo sapiens) (UniProt Q92731); test: qHTS assay to identify small molecule antagonists of the estrogen receptor beta (ER-beta) signaling pathway (AID 1259378; active means well fitted inhibition curve with a large enough effect in the signal ratio in the repeat runs, not every such curve was filed as active; the % refers to the signal ratio)
# Summary of the method: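 ER-beta-UAS-bla HEK293T (GripTite) cells in 2% charcoal-stripped FBS medium were preincubated 6 hr at 37C, dosed with compound, then stimulated with 1 nM E2 (final) for 16 hr; beta-lactamase reporter read by B/G FRET fluorescence after 2 hr substrate loading.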
# [20] = qHTS assay to identify small molecule phospholipidosis (PLD) inducers (AID 1259344; active means well fitted curve in the direction sought with a large enough effect; an effect the other way counts as inactive or inconclusive)
# Summary of the method: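 Cells (HepG2, 900 per well) attach for 4 h, receive LipidTOX Red and compound together, incubate 24 h at 37 C, are fixed 30 min with paraformaldehyde/Hoechst, then imaged at one site per well.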
compound,measurement,setting,value
CC(Cl)COP(=O)(OCC(C)Cl)OCC(C)Cl (configuration not stated),Potency,[1],inactive
same,Potency,[2],inactive
same,Potency,[3],inactive
same,Potency,[4],inactive
same,Potency,[5],inactive
same,Potency,[6],inactive
same,Potency,[7],inactive
same,Potency,[8],inactive
same,Potency,[9],inactive
same,outcome,[10],inactive
same,Potency,[11],inactive
same,Potency,[12],inactive
same,outcome,[13],inactive
same,Potency,[14],inactive
same,Potency,[15],inactive
same,Potency,[16],inactive
same,outcome,[17],inactive
Cc1nc2n(c(=O)c1CCN1CCC(C(=O)c3ccc(F)cc3)CC1)CCS2,Potency,[1],5.35 µM (active)
same,Potency,[2],6.74 µM (active)
same,Potency,[3],inactive
same,Potency,[4],inactive
same,Potency,[5],inactive
same,Potency,[6],inactive
same,Potency,[7],inactive
same,outcome,[18],inactive
same,Potency,[9],inactive
same,outcome,[10],inactive
same,Potency,[11],inactive
same,outcome,[13],inactive
same,Potency,[16],inactive
same,outcome,[17],inactive
CC(C)C(=O)c1ccccc1,Potency,[1],inactive
same,Potency,[2],inactive
same,Potency,[3],inactive
same,Potency,[4],inactive
same,Potency,[5],inactive
same,Potency,[6],inactive
same,Potency,[7],inactive
same,Potency,[8],inactive
same,Potency,[9],inactive
same,outcome,[10],inactive
same,Potency,[11],inactive
same,Potency,[12],inactive
same,outcome,[13],inactive
same,Potency,[14],inactive
same,Potency,[15],inactive
same,outcome,[19],inactive
same,Potency,[16],inactive
CC(C)CCCCCCOC(=O)C1CCCCC1C(=O)OCCCCCCC(C)C (configuration not stated),Potency,[1],inactive
same,Potency,[2],inactive
same,Potency,[3],inactive
same,Potency,[4],inactive
same,Potency,[5],inactive
same,Potency,[6],inactive
same,Potency,[7],inactive
same,Potency,[8],inactive
same,Potency,[9],inactive
same,outcome,[10],inactive
same,Potency,[11],inactive
same,Potency,[12],inactive
same,outcome,[13],inactive
same,Potency,[14],inactive
same,Potency,[15],inactive
same,Potency,[16],inactive
O=C1OC(=O)c2ccccc21,Potency,[1],inactive
same,Potency,[2],inactive
same,Potency,[3],inactive
same,Potency,[4],inactive
same,Potency,[5],inactive
same,Potency,[6],inactive
same,Potency,[7],inactive
same,Potency,[8],inactive
same,Potency,[9],inactive
same,outcome,[10],inactive
same,Potency,[11],inactive
same,Potency,[12],inactive
same,outcome,[13],inactive
same,Potency,[14],inactive
same,Potency,[15],inactive
same,outcome,[19],inactive
same,Potency,[16],inactive
same,outcome,[17],inactive
CNC(=O)NC,Potency,[1],inactive
same,Potency,[2],inactive
same,Potency,[3],inactive
same,Potency,[4],inactive
same,Potency,[5],inactive
same,Potency,[6],inactive
same,Potency,[7],inactive
same,outcome,[18],inactive
same,Potency,[8],inactive
same,Potency,[9],inactive
same,outcome,[10],inactive
same,Potency,[11],inactive
same,Potency,[12],inactive
same,outcome,[13],inactive
same,Potency,[14],inactive
same,Potency,[15],inactive
same,Potency,[16],inactive
same,outcome,[17],inactive
Nc1ccc(/C=C/c2ccc(N)cc2S(=O)(=O)O)c(S(=O)(=O)O)c1,"activity change, negative = cytotoxicity",[1],1.86% [at 0.29 µM]
same,"activity change, negative = cytotoxicity",[2],0.0792% [at 0.29 µM]
same,activity change,[3],"0.863% [at 0.29 µM, active compounds read high]"
same,"activity change, negative = cytotoxicity",[4],2.99% [at 0.29 µM]
same,cytotoxicity increase,[5],-4.57% [at 0.29 µM]
same,"activity change, negative = cytotoxicity",[6],-1.15% [at 0.349 µM]
same,"viability change, negative = cytotoxic",[7],2% [at 0.349 µM]
same,"activity change, negative = inhibition",[8],6.51% [at 0.349 µM]
same,outcome,[20],inactive
same,"activity change, negative = inhibition",[9],6.62% [at 0.349 µM]
same,"activity change, negative = cytotoxicity",[10],0.175% [at 0.349 µM]
same,"viability change, negative = cytotoxic",[11],0.832% [at 0.349 µM]
same,"viability change, negative = cytotoxic",[12],1.69% [at 0.349 µM]
same,activity change,[13],-0.943% [at 0.349 µM]
same,"activity change, negative = inhibition",[14],1.08% [at 0.349 µM]
same,"activity change, negative = cytotoxicity",[16],1.1% [at 0.35 µM]
same,"activity change, negative = cytotoxicity",[17],1.15% [at 0.349 µM]
